Several values for one entry are separate records, joined by “and”; a condition that tells them apart may be missing. Equal entries are not always repeated. Results filed as inconclusive are left out. Some structures have more than one record in an assay (separate samples or runs), and their calls can disagree. Values without a mark were called inactive. The call rests on the fitted dose curve; in most records, active means well fitted inhibition curve with a large enough effect; inconclusive means small, poorly fitted or top-dose-only effect; inactive means flat fitted curve, though single readings scatter.
On the % scale 0 is the no-effect control and ±100 the full control effect.

One experiment is described as follows: Drug repurposing screens with cells derived from glioblastoma tumor samples (AID 1345199). Further: nearly all actives have a fitted effect of over 40% in size. The note with it: GBM patient neurospheres viability, ATP luminescence, 48 h; at 46 µM (top of the series); tumour line A. In a few lines:
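Four patient lines of CD133+ GBM neurospheres were screened at several concentrations; hits were retested in those lines plus three slower-growing GBM lines, using 48-hour treatment and ATP-based viability.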
Regarding `COc1cc2c(c(OC)c1OC)-c1c(cc3c(c1OC)OCO3)C[C@@H](C)[C@](C)(O)C2`, the activity, negative = cell killing was -25%. On the same count and under the same terms, as for `O=C1O[C@H]2[C@H](O)[C@@H]1OC(O)[C@H]2O` (some centres not stated), the figure is -25.4%; as for `Cn1nnnc1SCC1=C(C(=O)O)N2C(=O)[C@@H](NC(=O)[C@H](OC=O)c3ccccc3)[C@H]2SC1`, -11.9%; as for `O=P(O)(O)C(O)(Cc1cnc2ccccn12)P(=O)(O)O`, -12.2%. For the molecule `C=C[C@]1(C)C[C@@H](OC(=O)CO)[C@]2(C)[C@H](C)CC[C@]3(CCC(=O)[C@H]32)[C@@H](C)[C@@H]1O`, the activity, negative = cell killing was -29.8%. Same read-out and setting: next, `O=C(O)c1cc2ccccc2c(Cc2c(O)c(C(=O)O)cc3ccccc23)c1O`: -27.5%. The same measure, in the same setting: as for `O=P(O)(O)OC(CO)CO`, the figure is -6.76%.

Turning to `CCN(CC)CCOC(=O)c1ccc(N)cc1Cl`, the activity, negative = cell killing was -27.9%. In the case of `O=S(O)CNc1ccc(S(=O)(=O)c2ccc(NCS(=O)O)cc2)cc1`, the activity, negative = cell killing was -17.9%. Same read-out and setting: as for `NCCCC(=O)O`, the figure is 3.28%; as for `CC1(C)S[C@@H]2[C@H](NC(=O)C(C(=O)Oc3ccc4c(c3)CCC4)c3ccccc3)C(=O)N2[C@H]1C(=O)O` (some centres not stated), -6.42%; as for `CCC(CN)CC(C)CCNCC(O)CNCC(C)CC(CC)CN` (configuration not stated), -19.2%. Still for that read-out and setting: next, `CSCC[C@H](NC(=O)[C@H](Cc1ccc(OS(=O)(=O)O)cc1)NC(=O)[C@@H](N)CC(=O)O)C(=O)NCC(=O)N[C@@H](Cc1c[nH]c2ccccc12)C(=O)N[C@@H](CCSC)C(=O)N[C@@H](CC(=O)O)C(=O)N[C@@H](Cc1ccccc1)C(N)=O`: -8.64%; `O=C(OCCO)c1ccccc1O`: -21.4%. As to `O=P(O)(O)C(Sc1ccc(Cl)cc1)P(=O)(O)O`, the activity, negative = cell killing was -1.1%.

On to `OCC(O)COc1ccc(Cl)cc1` (configuration not stated), for which the activity, negative = cell killing is -5.56%.

The experiment is the same for the next values; noted with them: GBM patient neurospheres viability, ATP luminescence, 48 h; at 46.1 µM (top of the series); tumour line C.
Consider `CCCC1([C@H](O)C/C=C/[C@H]2[C@H](O)CC(=O)[C@@H]2CCCCCCC(=O)OC)CCC1`, for which the activity, negative = cell killing was -22%. The same measure, in the same setting: as for `CCOC(=O)COc1ccc2c(C)c(CCN(CC)CC)c(=O)oc2c1`, the figure is -14.9%; as for `COc1cc2c(c(OC)c1OC)-c1c(cc3c(c1OC)OCO3)C[C@@H](C)[C@](C)(O)C2`, -33.4% and -14.4%. On the same count and under the same terms, next, `O=C1O[C@H]2[C@H](O)[C@@H]1OC(O)[C@H]2O` (some centres not stated): 16.3%; `Cn1nnnc1SCC1=C(C(=O)O)N2C(=O)[C@@H](NC(=O)[C@H](OC=O)c3ccccc3)[C@H]2SC1`: -8.9%; `COc1ccc(C(=O)Nc2ccccc2CCC2CCCCN2C)cc1` (configuration not stated): -23.4%. The same measure, in the same setting: next, `COC[C@H](c1ccc(C(F)(F)F)cc1)N1CCN(C2(C)CCN(C(=O)c3c(C)ncnc3C)CC2)C[C@H]1C`: 5.67%. On to `O=P(O)(O)C(O)(Cc1cnc2ccccn12)P(=O)(O)O`, for which the activity, negative = cell killing was 2.63%. Still for that read-out and setting: next, `C=C[C@]1(C)C[C@@H](OC(=O)CO)[C@]2(C)[C@H](C)CC[C@]3(CCC(=O)[C@H]32)[C@@H](C)[C@@H]1O`: -2.01%; `O=C(O)c1cc2ccccc2c(Cc2c(O)c(C(=O)O)cc3ccccc23)c1O`: -1.97%; `CC(C(=O)O)c1ccc(C2CCCCC2)c2ccccc12` (configuration not stated): -7.75%.

Consider `CCCCOC(=O)C(=O)Nc1cccc(-c2nn[nH]n2)c1`, for which the activity, negative = cell killing was -2.11%. Still for that read-out and setting: as for `CC(=O)[C@@]1(O)CC[C@H]2[C@@H]3C=C(Cl)C4=CC(=O)CC[C@]4(C)[C@H]3CC[C@@]21C`, the figure is -23.8%; as for `O=P(O)(O)OC(CO)CO`, 3.76%. Turning to `Nc1ncnc(Nc2ccc(Cl)cc2)n1`, the activity, negative = cell killing is -9.25%. On the same count and under the same terms, next, `CCN(CC)CCOC(=O)c1ccc(N)cc1Cl`: -6%; `CCC(=O)OCC(=O)[C@@]1(OC(=O)CC)[C@H](C)C[C@H]2[C@@H]3CCC4=CC(=O)C=C[C@]4(C)[C@@]3(F)[C@@H](O)C[C@@]21C`: -2.15%; `O=S(O)CNc1ccc(S(=O)(=O)c2ccc(NCS(=O)O)cc2)cc1`: -2.81%. For the molecule `CC(=O)O[C@H]1CC[C@@]2(C)C(=CC[C@@H]3[C@@H]2CC[C@]2(C)C(c4cccnc4)=CC[C@@H]32)C1`, the activity, negative = cell killing is -13.1%.

Turning to `CCCCCCCCCCCCCCCC(=O)OC[C@@H](COP(=O)([O-])OCC[N+](C)(C)C)OC(=O)CCCCCCCCCCCCCCC`, the activity, negative = cell killing is 0.955%. On the same count and under the same terms, next, `C/C(=C(\CCOC(=O)c1ccccc1)SS/C(CCOC(=O)c1ccccc1)=C(/C)N(C=O)Cc1cnc(C)nc1N)N(C=O)Cc1cnc(C)nc1N`: -22.5%.

The values above are taken from PubChem BioAssay (NCATS).
